Assay results: the supplement of paper PMC6555819

Experiments:
Test in all cases: PBM binding z-score (relative to random genomic background probes); higher = stronger binding; sequences stand for … in GC…GCGATTGACAGCGTAGAATGAAGG
[1] = tested on: FXR:RXRa (NR concentration 270 nM, RXRa partner concentration 90 nM)
Outline: (§1)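 Scanned fluorescence from custom Agilent 4×180K protein-binding microarrays was regression-normalized. Binding z-scores use random background probes as reference. Ligand-free nuclear receptor dimers were incubated on the arrays for 1 h and detected with antibodies against each partner (one per run).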

[2] = tested on: LXRa:RXRa (NR concentration 270 nM, RXRa partner concentration 90 nM)
Outline: as §1

[3] = tested on: LXRa homodimer (NR concentration 270 nM)
Outline: as §1

[4] = tested on: LXRb:RXRa (NR concentration 270 nM, RXRa partner concentration 90 nM)
Outline: as §1

[5] = tested on: LXRb homodimer (NR concentration 270 nM)
Outline: as §1

[6] = tested on: PPARa:RXRa (NR concentration 270 nM, RXRa partner concentration 90 nM)
Outline: as §1

[7] = tested on: PPARg:RXRa (NR concentration 180 nM, RXRa partner concentration 90 nM)
Outline: as §1

[8] = tested on: PPARg:RXRa 270nM:90nM, anti-RXR (NR concentration 270 nM, RXRa partner concentration 90 nM)
Outline: as §1

[9] = tested on: PPARg:RXRa 30nM:10nM, anti-RXR (NR concentration 30 nM, RXRa partner concentration 10 nM)
Outline: as §1

[10] = tested on: PPARg:RXRa 90nM:30nM, anti-RXR (NR concentration 90 nM, RXRa partner concentration 30 nM)
Outline: as §1

Row | Sequence | PBM binding z-score [1] | PBM binding z-score [2] | PBM binding z-score [3] | PBM binding z-score [4] | PBM binding z-score [5] | PBM binding z-score [6] | PBM binding z-score [7] | PBM binding z-score [8] | PBM binding z-score [9] | PBM binding z-score [10]
1 | TAGCCTAGGTCATTGGGCCAGTTTAGTACGCATC | 4.25 | 3.21 | 0.757 | 2.35 | 0.194 | 3.88 | 3.49 | 3.27 | 0.719 | 2.06
2 | AGAAAGAGGGCACGCTGAGTTGATAGCAGAGTAG | 1.1 | 1.24 | -0.317 | 0.624 | -0.685 | 2.59 | 1.83 | 1.95 | 0.315 | 1.09
3 | TCATATAGGTAAAAGCTAGGTGAAAGTCCGATCT | 0.543 | 0.688 | -0.0379 | 0.557 | -0.187 | 1.69 | 1 | 2.74 | 4 | 3.37
4 | CTCGAAAGGTCGGTTGAGTTGAGTATACGGATAA | 2.22 | 1.48 | 0.18 | 1.5 | -0.0298 | 2.27 | 0.295 | 0.792 | 0.314 | 0.857
5 | GGAACGAGGGCATTCGAGTTGATTGCATGGCGAT | 0.926 | 1.7 | -0.316 | 0.105 | -0.391 | 1.4 | 0.653 | 0.598 | -0.244 | 0.242
6 | ATCTCTAGGTAAGACGCAGTTCAGTGAAGAACGC | 0.238 | 0.0302 | 0.0448 | -0.176 | 0.151 | -0.0926 | 0.38 | 0.423 | 0.101 | 0.323
7 | CCGACTGGGGCAAAGGTTAACATACTCAGTACGA | 2.41 | 2.19 | 0.28 | 2.96 | -0.551 | 6.17 | 11.3 | 9.21 | 9.81 | 10.1
8 | ATATGAAGGTTAGCTGGGGTCATTCAGACTAGGC | 5.27 | 6.28 | 3.34 | 5.36 | 1.06 | 4.7 | 2.43 | 3.52 | 1.14 | 2.37
9 | AGTTACGGGTCAACGAGGTTATAGCACGCGTATA | 6.05 | 5.15 | 0.781 | 4.47 | 0.793 | 5.63 | 5.57 | 5.55 | 2.17 | 4.38
10 | CGTCCAAAGTCAGAGAGGTCAGTGAATGCCGAGT | 1.93 | 2.04 | 1.25 | 1.98 | 0.362 | 2.51 | 0.249 | 0.942 | -0.0025 | 0.475
11 | ATCTCTAGGTAACGTTCAGTGAAAGATCGATAGA | 0.596 | 0.51 | -0.179 | 0.297 | 0.462 | 0.836 | 0.58 | 0.792 | 0.317 | 0.669
12 | TCTTGTAGATCAATAGGGGTTAAGAAAGTGCGCT | 1.29 | 4.13 | 0.187 | 2.93 | 0.868 | 2.7 | 0.337 | 2.1 | 2.94 | 2.42
13 | AGAATGAGGTTATAGGTAGATCAGGGAAGAAAGT | 2.06 | 2.1 | 0.425 | 1.89 | 0.41 | 3.67 | 4.23 | 4.73 | 3.33 | 4.47
14 | TATACAGGGTCAAAGGCCAGACTACGAATGTCGA | 7.5 | 6.15 | 2.32 | 4.84 | 2.22 | 6.39 | 8.41 | 7.38 | 5.4 | 7.02
15 | TCTAGTTGGTCACGGCGGTCACACACGACGGGTA | 0.993 | 1.08 | 0.832 | 0.799 | 0.516 | 1.39 | 1.12 | 1.99 | 3.11 | 2.43
16 | TTACCAAGCTGAGCTGAGGTCGTTGATCCAACTC | 0.0307 | -0.149 | -0.687 | -0.148 | -1.09 | 0.413 | -0.752 | -0.18 | -0.479 | -0.597
17 | CCTAGTTGGTAAAGGTCACACACGCTATAGGTAC | 6.25 | 5.71 | 4.56 | 5.64 | 2.13 | 5.93 | 5.47 | 6.3 | 4 | 5.63
18 | CCTAGCAGGCCAATCTGGGTCACTCGAGGCTTGA | -0.0192 | 1.35 | -0.447 | 0.667 | -1 | 2.98 | 1.69 | 1.96 | 0.0407 | 1.13
19 | CTTCCAAGGTCATAGGAGGTCAGTGAAGACAGAT | 7.67 | 7.56 | 6.46 | 6 | 1.51 | 6.02 | 5.71 | 6.17 | 2.87 | 4.89
20 | AGAATGAGGTTATACGTAGATCAGGTAAGAAAGT | 2.3 | 2.13 | 0.183 | 1.72 | -0.0403 | 3.17 | 2.14 | 2.25 | 0.708 | 1.53
21 | CAGCCTAGGTCAGGGCCAGTGTAGGAGGAACGTT | 1.51 | 1.17 | -0.646 | 0.424 | -1.41 | 2.1 | 0.721 | 0.845 | -0.701 | -0.0334
22 | ACTAGTTGGTCAGCTGAGGTCCCACACAATTCGG | 0.639 | -0.375 | -0.16 | -0.219 | 0.179 | -0.1 | 0.275 | -0.102 | -0.52 | -0.3
23 | ACTATTAGTTGATTTAGGGCAACCGATACGACGC | 0.352 | 0.0302 | 0.44 | 0.0865 | 1.19 | 0.816 | 0.99 | 0.588 | 0.446 | 0.717
